Measured values: PubChem BioAssay AID1508602 (The Scripps Research Institute Molecular Screening Center, 2020)
“And” between values parts separate entries of the source, which are not always exact repeats. Equal entries are not always repeated. The campaign covered roughly 650,000 compounds. About 6,800 (1%) were called active. Rule as the data show it: active = activation above about 4.9%; inactive = the rest. Only a selection was taken, and actives are over-represented in it overall. A structure can be active in one record and inactive in another.

Target: G-protein coupled receptor 151 (Homo sapiens) (UniProt Q8TDV0)
Test: activators of human GPR151, primary screen, cell-based, PathHunter beta-arrestin, luminescence (AID 1508602);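 also: 0% = median of compound wells and 100% = cells with positive control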
Settings: PathHunter beta-arrestin GPR151 cells, at 11.2 µM, stronger effect = higher value

Chain of G-protein coupled receptor 151 (Homo sapiens) (Q8TDV0 whole entry, looked up): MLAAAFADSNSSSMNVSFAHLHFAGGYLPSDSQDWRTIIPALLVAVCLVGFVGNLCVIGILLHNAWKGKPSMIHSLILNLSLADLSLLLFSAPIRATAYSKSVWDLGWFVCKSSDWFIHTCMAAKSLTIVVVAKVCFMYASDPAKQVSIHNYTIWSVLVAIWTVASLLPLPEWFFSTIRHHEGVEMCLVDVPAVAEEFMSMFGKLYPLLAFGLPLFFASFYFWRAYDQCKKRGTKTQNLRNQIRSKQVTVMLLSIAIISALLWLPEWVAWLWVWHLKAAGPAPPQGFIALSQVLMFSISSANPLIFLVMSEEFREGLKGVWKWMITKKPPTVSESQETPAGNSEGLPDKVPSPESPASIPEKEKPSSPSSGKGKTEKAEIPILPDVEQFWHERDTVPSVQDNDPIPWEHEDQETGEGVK

Structure (SMILES)	activation
C/C(=N\NC(=O)CCC(=O)N/N=C(\C)c1ccc(Cl)cc1)c1ccc(Cl)cc1	0.378% (inactive)
CCOc1ccc(/C(O)=C2/C(=O)C(=O)N(CCN(CC)CC)C2c2ccc(C)cc2)c(C)c1 (stereo unspecified)	0.496% (inactive)
CC(CO)(CO)NC(=S)NC(=O)c1ccccc1	-2.1% (inactive)
CC12CCC(C(=O)Nc3ncc(Cl)cc3Cl)(CC1=O)C2(C)C (stereo unspecified)	5.35% (active)
CNC(=O)C(NC(=O)c1ccc([N+](=O)[O-])cc1)C12CC3CC(CC(C3)C1)C2 (stereo unspecified)	0.352% (inactive)
COc1ccc(/C=C\C(=O)NCCc2cc3ccc(C)c(C)c3[nH]c2=O)cc1OC	-0.187% (inactive)
Cc1ccc(S(=O)(=O)C2(C(=O)Nc3ccc([N+](=O)[O-])cn3)CC2)cc1	0.544% (inactive)
CN(CC(=O)Nc1c(F)cccc1F)S(=O)(=O)c1ccc(Cl)cc1	0.4% (inactive)
C=C(C)Cn1c(N2CCN(CCO)CC2)nc2c1c(=O)[nH]c(=O)n2C	-0.406% (inactive)
COc1ccc(-c2nc3cc(Cl)ccc3c(=O)o2)cc1OC	-0.243% (inactive)
CCOC(=O)c1cnc2c(OC)cccc2c1Nc1ccc(Oc2ccccc2)cc1	-0.414% (inactive)
O=C(Nc1ccc(-c2ccncc2)cn1)C1COc2ccccc2O1 (stereo unspecified)	-2.03% (inactive)
CCN(CC)S(=O)(=O)c1cccc(C(=O)N/N=C(\C)c2ccc(C#N)cc2)c1	-0.108% (inactive)
N#Cc1c(-c2ccc(F)cc2)cc(-c2ccccc2)nc1SCCOc1ccccc1	-0.0587% (inactive)
CCOC(=O)c1c(NC(=O)c2cc(S(N)(=O)=O)c(Cl)cc2Cl)sc2c1CCC(C)C2 (stereo unspecified)	0.0074% (inactive)
CCc1nnc(NC(=O)CSc2nc(C)cc(C)n2)s1	-1.16% (inactive)
CCOc1cc(CNCc2c(C(=O)O)n(CC)c3cc(OC)ccc23)ccc1OC	-1.01% (inactive)
O=C(NCCOc1ccccc1)c1cnc(N2CCN(c3ccccn3)CC2)s1	7.58% (active)
COc1ccccc1CNC(=O)C1CCN(Cc2nc(-c3ccccc3C)oc2C)CC1	-0.157% (inactive)
O=C(C(Cc1ccccc1)N1Cc2ccccc2C1=O)N1CCOCC1 (stereo unspecified)	-0.15% (inactive)
CCSc1nnc(NC(=O)CSc2nc3ccccc3[nH]2)s1	0.0173% (inactive)

Structure (SMILES)	activation
CCOc1ccc2c(c1)=C/C(=C\c1[nH]c(=S)[nH]c1O)C(=O)N=2	-0.225% (inactive)
O=C1CCC(CCNCCOc2ccc(F)cc2)N1CCc1ccccc1 (stereo unspecified)	-0.404% (inactive)
O=C(NCc1ccc(Cl)cc1)C(=O)NC1CCCCCC1	1.92% (inactive)
COCCN1C(=O)CC(CC(=O)N(C)C(C)C)(c2ccccc2F)C1=O (stereo unspecified)	-1.69% (inactive)
CC(C)(C)OC(=O)N1CCC[C@H](Cn2cc(C(=O)O)nn2)C1	6.74% (active)
O=C(Nc1ccc(N2CCOCC2)cc1)c1ccc2nc(Nc3ccncc3)sc2c1	0.271% (inactive)
CCOC(=O)c1cnc2c(C)c(Cl)ccc2c1Nc1cccc(C)c1	1.7% (inactive)
O=C1NCCN(Cc2ccc(-c3ccccc3)cc2)C1CC(=O)N1CCCCC1 (stereo unspecified)	12.2% (active)
COc1ccc(NC(=O)C2CCCN2C(=O)Nc2ccccc2)cc1 (stereo unspecified)	2.01% (inactive)
C(=N\c1nnc2nc[nH]n12)/c1ccco1	-0.745% (inactive)
Cc1ccc(S(=O)(=O)c2nnn3c2nc(NCc2ccco2)c2ccccc23)cc1	-0.413% (inactive)
CC(=O)Cn1c(=O)c2c(nc3n2CCCN3c2ccc(Br)cc2)n(C)c1=O	5.99% (active)
c1ccc(-c2nc(-c3cccs3)[nH]c2-c2cccs2)cc1	6.25% (active)
Cc1ccc[n+](-c2ncnc(N)c2[N+](=O)[O-])c1	6.28% (active)
COc1cccc(CCNC(=O)CCc2nnc(COc3ccccc3)o2)c1	-0.583% (inactive)
OCC1(Cc2ccccc2C(F)(F)F)CCN(Cc2ccncc2)CC1	-0.707% (inactive)
CC(C)Cn1c(=O)c2c(nc3n2CCCN3c2ccc(Br)cc2)n(C)c1=O	-0.288% (inactive)
O=c1[nH]c(=S)[nH]c(O)c1C=Nc1ccc(F)c(Cl)c1	5.26% (active)
CCCOc1ccc([N+](=O)[O-])cc1C=C1C(=O)NC(=O)NC1=O	5.32% (active)
CCn1cc(CNC(=S)Nc2cc(OC)ccc2OC)cn1	-1.23% (inactive)
CN(Cc1cccc(C(F)(F)F)c1)C(=O)CC1C(=O)NCCN1Cc1ccccc1 (stereo unspecified)	-0.0176% (inactive)

Structure (SMILES)	activation
CO[C@@H]1COC(=O)[C@@H](C)COC(=O)[C@H](C)NC(=O)C/C=C/[C@H]1C	1.97% (inactive) and 5.04% (active)
CCN(CC)c1nc(Nc2ccccc2)nc(N2CCOCC2)n1	-0.263% (inactive)
CCN(CC)C(=O)C1CCCN(c2cc(Nc3ccccc3)nc(N)n2)C1 (stereo unspecified)	1.77% (inactive)
COc1ccc(NC(=O)C23CCC(C)(C(=O)C2)C3(C)C)c(OC)c1 (stereo unspecified)	0.482% (inactive)
COc1cccc(/C=C2\C(=O)NC(=O)N(c3ccccc3Cl)C2=O)c1	1.26% (inactive)
O=C1OC(c2ccc(Br)cc2)=N/C1=C\c1cc(Br)cs1	-0.409% (inactive)
N=c1c(C(=O)NCc2cccnc2)cc2c(=O)n3ccccc3nc2n1CCO	1.18% (inactive)
O=C(Cc1ccc([N+](=O)[O-])cc1)Nc1cccc(Cl)c1	-0.456% (inactive)
O=[N+]([O-])c1cccc(COC2=NS(=O)(=O)c3ccccc32)c1	0.739% (inactive)
CC(C)C(=O)NC(C)c1nnc2n1CCN(Cc1cccc3ncccc13)CC2 (stereo unspecified)	0.68% (inactive)
Cc1nnc(C)n1/N=C/c1ccc(Br)cc1	0.537% (inactive)
CCCCOC(=O)C1=C(C)NC2=C(C(=O)CCC2)C1c1cccc([N+](=O)[O-])c1 (stereo unspecified)	6.33% (active)
O=C(Cn1nnc2ccccc21)N/N=C/c1c(O)ccc2ccccc12	5.7% (active)
Cn1c(SCC(=O)NC(Cc2ccccc2)C(=O)O)nnc1-c1ccncc1 (stereo unspecified)	-0.851% (inactive)
Nc1cccc(-c2ncc(C(=O)NC3CC3)s2)c1	-0.0842% (inactive)
CCOc1ccc(/C=C2N=C(/C=C/c3cccc(Cl)c3Cl)OC\2=O)cc1	6.64% (active)
CC(=O)NCc1nnc2n1CCN(Cc1ccc(-c3ccccc3)cc1)CC2	-0.371% (inactive)
O=C1NCCN(Cc2ccc(F)c(F)c2)C1CC(=O)N1CCCC1 (stereo unspecified)	-0.422% (inactive)
Cc1cccc(C)c1-n1c(=S)sc2c(=O)n(-c3cccc(Cl)c3)c(SCc3cccc([N+](=O)[O-])c3)nc21	-0.958% (inactive)
